Source: PubChem BioAssay (NCI)
Compounds without any hit were thinned out: in the full panel of roughly 83,000, 20% have a hit.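 Single-concentration screen, 48 h exposure, 96-well plates. Endpoint: percent growth. Below 10 = active.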 Active and inactive are the calls of the source.

What was measured:
Test in all cases: NCI-60 one-dose screen, 48 h (100 = growth as untreated, 0 = no growth, -100 = all killed)
Conditions in all cases: 10 µM unless noted
HCT-15 colon = tested on: HCT-15 colon
HT29 colon = tested on: HT29 colon
SNB-75 CNS = tested on: SNB-75 CNS
SNB-19 CNS = tested on: SNB-19 CNS
U251 CNS = tested on: U251 CNS
PC-3 prostate = tested on: PC-3 prostate
SK-MEL-5 melanoma = tested on: SK-MEL-5 melanoma
LOX IMVI melanoma = tested on: LOX IMVI melanoma
SK-MEL-28 melanoma = tested on: SK-MEL-28 melanoma
SK-MEL-2 melanoma = tested on: SK-MEL-2 melanoma
EKVX NSCLC = tested on: EKVX NSCLC
UO-31 renal = tested on: UO-31 renal
TK-10 renal = tested on: TK-10 renal
ACHN renal = tested on: ACHN renal
CAKI-1 renal = tested on: CAKI-1 renal
CCRF-CEM leukemia = tested on: CCRF-CEM leukemia
MOLT-4 leukemia = tested on: MOLT-4 leukemia
UACC-62 melanoma = tested on: UACC-62 melanoma
SN12C renal = tested on: SN12C renal
A498 renal = tested on: A498 renal

Measured: growth

COc1cccc(-c2nc3occn3c2-c2ccnc(NCCNS(=O)(=O)c3ccc(C(F)(F)F)cc3)n2)c1
inactive: HCT-15 colon 80% | HT29 colon 85.1% | SNB-75 CNS 87% | SNB-19 CNS 98% | U251 CNS 101% | PC-3 prostate 77.6% | SK-MEL-5 melanoma 82.5% | LOX IMVI melanoma 93.3% | SK-MEL-28 melanoma 108% | SK-MEL-2 melanoma 98.2% | EKVX NSCLC 84.3% | UO-31 renal 66.1% | TK-10 renal 116% | ACHN renal 80.9% | CAKI-1 renal 64.3% | CCRF-CEM leukemia 92.1% | MOLT-4 leukemia 75.3%

C=C1C(=O)O[C@H]2[C@H]1CC/C(CNC(=O)/C=C/c1ccccc1)=C\CC[C@@]1(C)O[C@@H]21
inactive: SNB-75 CNS 86.8% | SNB-19 CNS 52.5% | U251 CNS 46.1% | SK-MEL-2 melanoma 40.8%
active: HCT-15 colon -72.7% | HT29 colon -22.8% | PC-3 prostate 9.48% | UACC-62 melanoma -81.6% | LOX IMVI melanoma -88% | SK-MEL-28 melanoma -38.1% | EKVX NSCLC -16.2% | SN12C renal -32.1% | UO-31 renal -85.2% | TK-10 renal -47.1% | ACHN renal -34.5% | CAKI-1 renal -88.1% | CCRF-CEM leukemia 1.78% | MOLT-4 leukemia -26.4%

c1ccc2c(-c3c[nH]c4ccccc34)c3c(cc2c1)[nH]c1ccccc13
inactive: HCT-15 colon 47% | HT29 colon 72.5% | SNB-75 CNS 38.4% | SNB-19 CNS 90.9% | U251 CNS 70.1% | PC-3 prostate 69.9% | UACC-62 melanoma 68.3% | LOX IMVI melanoma 60.1% | SK-MEL-2 melanoma 50.6% | EKVX NSCLC 77.4% | SN12C renal 80.8% | UO-31 renal 58.3% | TK-10 renal 94.1% | ACHN renal 62.1% | CAKI-1 renal 63% | CCRF-CEM leukemia 43.9% | MOLT-4 leukemia 38.2%

CNC(=O)c1cncc(Cn2nc(C)c(NC(=O)c3ccc(COc4ccc(C(F)(F)F)cc4C)cc3)c2C)c1
inactive: HCT-15 colon 74.7% | HT29 colon 56.5% | SNB-75 CNS 77.7% | SNB-19 CNS 56.6% | U251 CNS 63.7% | PC-3 prostate 53.9% | UACC-62 melanoma 64.7% | LOX IMVI melanoma 64.3% | SK-MEL-28 melanoma 81.6% | SK-MEL-2 melanoma 48.8% | EKVX NSCLC 46.5% | SN12C renal 69.1% | UO-31 renal 58.6% | TK-10 renal 61.9% | ACHN renal 62% | CAKI-1 renal 60% | CCRF-CEM leukemia 69% | MOLT-4 leukemia 41.7%

COc1ccc(OC)c(-c2cc(-c3ccc(Cl)cc3)c3c(N)c(C(=O)c4ccc(Cl)cc4)sc3n2)c1
inactive: HCT-15 colon 106% | HT29 colon 91.1% | SNB-75 CNS 73.6% | SNB-19 CNS 103% | U251 CNS 101% | PC-3 prostate 81.4% | UACC-62 melanoma 92.2% | LOX IMVI melanoma 98.3% | SK-MEL-28 melanoma 105% | SK-MEL-2 melanoma 94.2% | EKVX NSCLC 93.8% | SN12C renal 101% | UO-31 renal 75.4% | TK-10 renal 102% | ACHN renal 97.4% | CAKI-1 renal 88.5% | CCRF-CEM leukemia 88.7% | MOLT-4 leukemia 103%

NS(=O)(=O)c1ccc(CCN2C(=O)C3C(C2=O)C2(Cl)C(Cl)=C(Cl)C3(Cl)C2(Cl)Cl)cc1 (centres undefined)
inactive: HCT-15 colon 90.5% | HT29 colon 85.8% | SNB-75 CNS 88% | SNB-19 CNS 101% | U251 CNS 104% | PC-3 prostate 42.3% | UACC-62 melanoma 75.2% | LOX IMVI melanoma 92.1% | SK-MEL-28 melanoma 108% | SK-MEL-2 melanoma 99% | EKVX NSCLC 93% | SN12C renal 99.9% | UO-31 renal 85.8% | TK-10 renal 110% | ACHN renal 111% | CAKI-1 renal 71.7% | A498 renal 114% | CCRF-CEM leukemia 49.6% | MOLT-4 leukemia 88.3%

COc1ccc2c(c1)oc1c(C)c3c(c(C)c12)C(=O)N(CCN1CCOCC1)C3=O
inactive: HCT-15 colon 102% | HT29 colon 99.3% | SNB-75 CNS 99.5% | SNB-19 CNS 97.5% | U251 CNS 105% | PC-3 prostate 82.8% | UACC-62 melanoma 93.3% | LOX IMVI melanoma 96.4% | SK-MEL-28 melanoma 103% | SK-MEL-2 melanoma 124% | EKVX NSCLC 110% | SN12C renal 93.2% | UO-31 renal 85.1% | TK-10 renal 115% | ACHN renal 104% | CAKI-1 renal 88.1% | A498 renal 109% | CCRF-CEM leukemia 77.4% | MOLT-4 leukemia 83.1%

COc1cc(/C=C\c2cc(OC)c(OC)c(OC)c2)cc(N)c1OC
inactive: HCT-15 colon 70% | HT29 colon 87% | SNB-75 CNS 78.7% | SNB-19 CNS 88.6% | U251 CNS 91.2% | PC-3 prostate 82.1% | UACC-62 melanoma 74.7% | LOX IMVI melanoma 86.8% | SK-MEL-28 melanoma 97.6% | SK-MEL-2 melanoma 74.2% | EKVX NSCLC 94.1% | SN12C renal 93.4% | UO-31 renal 69% | TK-10 renal 95.9% | ACHN renal 105% | CAKI-1 renal 56.4% | A498 renal 76.5% | CCRF-CEM leukemia 74% | MOLT-4 leukemia 93.1%

C#Cc1cccc(NC(=O)c2cccc(NC(=O)CCl)c2)c1
active: HCT-15 colon -63.4% [8.25 µM] | HT29 colon -7.83% [8.25 µM] | SNB-75 CNS -21.9% [8.25 µM] | U251 CNS -93.7% [8.25 µM] | PC-3 prostate -70.8% [8.25 µM] | UACC-62 melanoma -33.7% [8.25 µM] | LOX IMVI melanoma -89% [8.25 µM] | SN12C renal -65.9% [8.25 µM] | UO-31 renal -98.9% [8.25 µM] | TK-10 renal -72.4% [8.25 µM] | ACHN renal -96.8% [8.25 µM] | CAKI-1 renal 0.818% [8.25 µM] | CCRF-CEM leukemia 8.26% [8.25 µM]
inactive: SNB-19 CNS 11.5% [8.25 µM] | SK-MEL-28 melanoma 37.4% [8.25 µM] | SK-MEL-2 melanoma 30.8% [8.25 µM] | EKVX NSCLC 86.1% [8.25 µM] | A498 renal 46.6% [8.25 µM]

O=S(=O)(NCCCNc1nccc(-c2c(-c3cccc(F)c3)nc3sccn23)n1)c1cccc2ccccc12
inactive: HCT-15 colon 18% | SNB-75 CNS 86.5% | SNB-19 CNS 69% | U251 CNS 59.1% | PC-3 prostate 41.2% | UACC-62 melanoma 24.3% | LOX IMVI melanoma 20.9% | SK-MEL-28 melanoma 77.5% | SK-MEL-2 melanoma 47.8% | EKVX NSCLC 56.1% | SN12C renal 46.9% | UO-31 renal 20% | TK-10 renal 71.7% | ACHN renal 34.7% | CAKI-1 renal 29.1% | CCRF-CEM leukemia 38.5% | MOLT-4 leukemia 29.3%
active: HT29 colon 1.97%

COCc1cnccc1NC1CCCCCC1
inactive: HCT-15 colon 107% | HT29 colon 90.7% | SNB-75 CNS 98.1% | SNB-19 CNS 104% | U251 CNS 103% | PC-3 prostate 98.1% | SK-MEL-5 melanoma 101% | LOX IMVI melanoma 100% | SK-MEL-28 melanoma 110% | EKVX NSCLC 102% | SN12C renal 99.4% | UO-31 renal 86.3% | TK-10 renal 94.1% | ACHN renal 108% | CAKI-1 renal 94.4% | A498 renal 84.4% | CCRF-CEM leukemia 101% | MOLT-4 leukemia 94.4%

Cn1ccnc1C(=O)/C=C/c1ccc(CC(=O)NC2CCCCC2)cc1
inactive: HCT-15 colon 33.1% | HT29 colon 15.3% | SNB-19 CNS 46.2% | U251 CNS 31.4% | PC-3 prostate 59.7% | UACC-62 melanoma 73.4% | LOX IMVI melanoma 44.5% | SK-MEL-28 melanoma 92.3% | SK-MEL-2 melanoma 108% | EKVX NSCLC 77.4% | SN12C renal 61.2% | UO-31 renal 60.4% | TK-10 renal 94.8% | ACHN renal 81.3% | CAKI-1 renal 66.9% | CCRF-CEM leukemia 33.5% | MOLT-4 leukemia 67.7%
active: SNB-75 CNS 3.39%

COc1ccc(CCn2cncc2-c2c[nH]c3ccccc23)cc1
inactive: HCT-15 colon 93.1% | HT29 colon 82.9% | SNB-75 CNS 44.4% | SNB-19 CNS 91.4% | U251 CNS 95.7% | PC-3 prostate 80.7% | UACC-62 melanoma 81.6% | LOX IMVI melanoma 88.3% | SK-MEL-28 melanoma 101% | EKVX NSCLC 71.4% | SN12C renal 80.8% | UO-31 renal 50.7% | TK-10 renal 141% | ACHN renal 87% | CAKI-1 renal 68.7% | A498 renal 69.5% | CCRF-CEM leukemia 101% | MOLT-4 leukemia 93.1%

COC(=O)c1ccc2c(c1)[n+](=O)c(C(C)=O)c(C(F)(F)F)n2[O-]
inactive: SK-MEL-28 melanoma 27% | TK-10 renal 25.9%
active: HCT-15 colon -77.5% | HT29 colon -56% | SNB-75 CNS -20.5% | SNB-19 CNS -6.44% | U251 CNS -72.2% | PC-3 prostate -58.1% | UACC-62 melanoma -32.7% | LOX IMVI melanoma -95.3% | EKVX NSCLC -46.3% | SN12C renal -34% | UO-31 renal -82% | ACHN renal -99.3% | CAKI-1 renal -78.5% | A498 renal 6.79%

O=C(c1nnc(Nc2ccccc2Br)o1)c1c[nH]c2ccccc12
inactive: HCT-15 colon 80.1% | HT29 colon 100% | SNB-75 CNS 89.2% | SNB-19 CNS 96.8% | U251 CNS 96.9% | PC-3 prostate 87.6% | UACC-62 melanoma 83% | LOX IMVI melanoma 96% | SK-MEL-28 melanoma 104% | SK-MEL-2 melanoma 110% | EKVX NSCLC 104% | SN12C renal 93.4% | UO-31 renal 87% | TK-10 renal 112% | ACHN renal 90.8% | CAKI-1 renal 87.4% | CCRF-CEM leukemia 97.5% | MOLT-4 leukemia 106%

COc1ccc(-c2[nH][nH]c(=O)c2-c2nc3ccccc3s2)cc1
inactive: HCT-15 colon 95.4% | HT29 colon 106% | SNB-75 CNS 88.9% | SNB-19 CNS 102% | U251 CNS 101% | PC-3 prostate 102% | SK-MEL-5 melanoma 102% | LOX IMVI melanoma 99.9% | SK-MEL-28 melanoma 112% | SK-MEL-2 melanoma 104% | EKVX NSCLC 99.9% | UO-31 renal 86.6% | TK-10 renal 108% | ACHN renal 106% | CAKI-1 renal 88% | CCRF-CEM leukemia 99.1% | MOLT-4 leukemia 102%

O=C1Nc2cc(-c3cccc(O)c3)ccc2/C1=C/c1ccc[nH]1
inactive: HT29 colon 83.3% | SNB-19 CNS 43.4% | U251 CNS 25.9% | PC-3 prostate 35.4% | UACC-62 melanoma 24.1% | SK-MEL-28 melanoma 16.4% | EKVX NSCLC 22.6% | SN12C renal 15.5% | TK-10 renal 16.4% | ACHN renal 11% | CCRF-CEM leukemia 13.4% | MOLT-4 leukemia 15.4%
active: HCT-15 colon 9.89% | SNB-75 CNS -13.7% | LOX IMVI melanoma 7.66% | SK-MEL-2 melanoma 3.73% | UO-31 renal -1.56% | CAKI-1 renal 5.88%
